Laboratory results taken from PubChem BioAssay (NCATS).
Inconclusive results are not listed. Activity calls are given as the source filed them. The call rests on the fitted dose curve; in most records, active means well fitted curve in the direction sought with a large enough effect; inconclusive means small, poorly fitted or top-dose-only effect, or another doubt; inactive means no such curve, though single readings can be large; an effect the other way counts as inactive or inconclusive.

Experiments:
[1] = target: Cellular tumor antigen p53 (Homo sapiens) (UniProt P04637); assay: Primary qHTS for small molecule compounds that upregulate eGFP-tagged delta133p53alpha (in N-terminal) cells. (AID 2060322); details: NCI-H358 eGFP-delta133p53alpha fluorescence, 24 h; activation: stronger effect = higher value;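 further: series mostly up to about 56 µM; 0% = DMSO vehicle and 100% = reference activator; nearly all actives have a fitted effect of over 75% in size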
Summary of the method: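 NCI-H358 cells pre-induced 24 h with 10 ng/ml doxycycline to express N-terminal eGFP-delta133p53alpha, then dosed 24 h at 37C without doxycycline; fixed, Hoechst-stained, GFP intensity by laser scanning cytometry, normalized to DMSO (0%) and 57.5 uM 5-azacytidine (100%).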

[2] = target: Aldehyde dehydrogenase, mitochondrial (Homo sapiens) (UniProt P05091); assay: qHTS for Inhibitors of the Aldehyde Dehydrogenase Family (ALDH2) Primary screen (AID 2061308);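 further: plate controls were vehicle for no effect and reference inhibitor for full effect; nearly all actives have a fitted effect of over 55% in size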
[3] = target: Retinaldehyde dehydrogenase 3 (Homo sapiens) (UniProt P47895); assay: qHTS for Inhibitors of the Aldehyde Dehydrogenase Family (ALDH1A3) Primary screen (AID 2061315);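 further: plate controls were DMSO vehicle for no effect and reference inhibitor for full effect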

Chain of Cellular tumor antigen p53 (Homo sapiens) (P04637 whole entry, looked up): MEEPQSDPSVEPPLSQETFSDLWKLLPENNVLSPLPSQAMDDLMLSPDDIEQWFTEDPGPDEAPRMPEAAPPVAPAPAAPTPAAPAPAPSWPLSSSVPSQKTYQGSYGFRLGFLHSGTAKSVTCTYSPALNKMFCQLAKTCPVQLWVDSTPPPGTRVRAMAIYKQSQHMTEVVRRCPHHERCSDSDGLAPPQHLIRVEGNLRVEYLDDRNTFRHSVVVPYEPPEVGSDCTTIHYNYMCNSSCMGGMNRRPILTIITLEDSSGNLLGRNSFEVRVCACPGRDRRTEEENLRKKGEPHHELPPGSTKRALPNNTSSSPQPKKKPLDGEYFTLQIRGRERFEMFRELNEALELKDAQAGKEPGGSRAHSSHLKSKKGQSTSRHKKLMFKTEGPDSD

COC1C(=O)CCC2(CO2)C1(O)C1(C)OC1CC=C(C)C (stereo not given)
inactive: activation [1] -9.82% | Potency [2] | Potency [3]

CC1=CC2/C=C(\C)CCC3OC(C)(C)OC3CCC(=O)C23C(=O)NC(CC(C)C)C3C1C (stereo not given)
inactive: activation [1] -10.7% | Potency [2] | Potency [3]

COc1cc(/C=C2\CC[C@H]3COC[C@@H](c4cc(F)c(F)c(F)c4)N3C2=O)ccc1-n1cnc(C)c1
inactive: activation [1] -13.7% | Potency [2] | Potency [3]

COC(=O)c1cc(OC)c(O[C@@H]2O[C@@H](C)[C@H](O)[C@@H](O)[C@H]2O)c(OC)c1
inactive: activation [1] 1.53% | Potency [2] | Potency [3]

CC(=O)/C=C/[C@H]1[C@](C)(O)[C@@H](O)[C@H](OC(C)=O)C2C(C)(C)CCC[C@@]21C (stereo not given in full)
inactive: activation [1] -2.68% | Potency [2] | Potency [3]

COc1c(N2CC3CCCNC3C2)c(F)cc2c(=O)c(C(=O)O)cn(C3CC3)c12 (stereo not given)
inactive: activation [1] 3.34% | Potency [2] | Potency [3]

CC1=CC(=O)[C@H]2C(C)(C)CCC[C@]2(C)[C@@]1(O)CO
inactive: activation [1] -29% | Potency [2] | Potency [3]

COc1cc2c(cc1OC)CN(C(=O)[C@@H](NCc1ccncc1)C(C)(C)C)CC2
inactive: activation [1] 5.25% | Potency [2] | Potency [3]

CCOC(=O)[C@H](CCc1ccccc1)N[C@@H](C)C(=O)N1C2CCCCC2C[C@H]1C(=O)O (stereo not given in full)
inactive: activation [1] -7% | Potency [2] | Potency [3]

O=C(c1ccc2nccnc2c1)N1CCCCC1
inactive: activation [1] -11% | Potency [2] | Potency [3]

Cc1coc2c1CC1OC1(C)CCC1OC1(C)C2 (stereo not given)
inactive: activation [1] 4.46% | Potency [2] | Potency [3]

CC(C)CCC[C@@H](C)[C@H]1CC[C@H]2[C@@H]3CC(=O)[C@H]4C[C@@H](O)CC[C@]4(C)[C@H]3CC[C@]12C
inactive: activation [1] -7% | Potency [2] | Potency [3]

CC(C)=CCC/C(C)=C/CO[C@@H]1O[C@H](CO[C@@H]2OC[C@](O)(CO)[C@H]2O)[C@@H](O)[C@H](O)[C@H]1O
inactive: activation [1] 2.29% | Potency [2] | Potency [3]

COc1cc(/C=C/C(=O)O[C@@H]2C[C@@](O)(C(=O)O)C[C@@H](O)[C@@H]2O)ccc1O
inactive: activation [1] -1.53% | Potency [2] | Potency [3]

C=CC[C@]12C[C@@H](OC)C(=O)C(OC)=C1O[C@@H](c1cc(OC)c3c(c1)OCO3)[C@@H]2C
inactive: activation [1] -13.4% | Potency [2] | Potency [3]

CC(=O)O[C@H]1CC[C@]2(C)[C@H]3CC[C@]4(C)Oc5oc(C)cc(=O)c5C[C@H]4[C@]3(C)CC[C@H]2C1(C)C
inactive: activation [1] 0% | Potency [2] | Potency [3]

CC(=O)O[C@H]1C[C@H](OC(C)=O)[C@]2(C)[C@H](CC[C@@]34O[C@@H]3C3=C(C)C(=O)O[C@@H]3C[C@H]42)C1(C)C
inactive: activation [1] 4.46% | Potency [2] | Potency [3]

COC(=O)c1ccccc1O[C@@H]1O[C@H](CO)[C@@H](O)[C@H](O)[C@H]1O[C@@H]1O[C@@H](C)[C@H](O)[C@@H](O)[C@H]1O
inactive: activation [1] -10.7% | Potency [2] | Potency [3]

CC1(C)C2CC[C@@]34CC(CC[C@H]3[C@]2(C)CC[C@@H]1O[C@@H]1O[C@H](CO)[C@@H](O)[C@H](O)[C@H]1O)[C@](C)(O)C4 (stereo not given in full)
inactive: activation [1] -22.1% | Potency [2] | Potency [3]

Cc1cnn(-c2ccccc2)c1NC(=O)COCc1ccccc1
inactive: activation [1] 0.333% | Potency [2] | Potency [3]

COc1ccccc1CC(C(=O)O)N(C)C(=O)c1ccccc1 (stereo not given)
inactive: activation [1] -8.04% | Potency [2] | Potency [3]

CC(C)CC(=O)O[C@@H]1O[C@H](CO)[C@@H](O[C@H]2O[C@H](C)[C@@H](N[C@H]3C=C(CO)[C@@H](O[C@H]4O[C@H](CO)[C@@H](O[C@H]5O[C@H](CO)[C@@H](O[C@H]6O[C@H](CO)[C@@H](O)[C@H](O)[C@H]6O)[C@H](O)[C@H]5O)[C@H](O)[C@H]4O)[C@H](O)[C@H]3O)[C@H](O)[C@H]2O)[C@H](O)[C@H]1O
inactive: activation [1] -13.7% | Potency [2] | Potency [3]

C[C@@H]1CCC2C(C)(C)[C@H](O)CC[C@]2(C)[C@@]12Cc1c(O)cc3c(c1O2)CN(CCO)C3=O (stereo not given in full)
inactive: activation [1] 11.5% | Potency [2] | Potency [3]

C=C1CCC2[C@](C)(CCC[C@@]2(C)C=O)[C@H]1CC/C(C)=C/CO (stereo not given in full)
inactive: activation [1] 11.5% | Potency [2] | Potency [3]

CC1OC(O[C@H]2[C@@H](O)C[C@@]3(C)C([C@H](O)C[C@]4(C)C3CC=C3C5CC(C)(C)CC[C@]5(C(=O)OC5OC(CO)C(O)C(O)C5OC5OCC(OC6OCC(OC7OCC(O)C(O)C7O)C(O)C6O)C(OC6OCC(O)(CO)C6O)C5O)CC[C@]34C)[C@]2(C)CO)C(O)C(O)C1O (stereo not given in full)
inactive: activation [1] -6.11% | activity change, negative = inhibition [2] -1.36% [at 11.2 µM] | activity change, negative = inhibition [3] -4.53% [at 11.2 µM]
